In PubChem BioAssay AID1159580 (chemical genetic matrix, 2015):
Out of some 5,500 compounds screened, about 2,000 (36%) were called active. Not shown: some 18% with an inconclusive outcome. No stated cut-off is given here; in the data, active means normalized growth mostly below about 0.91 (no sharp cut-off); inconclusive means no clear call, values can overlap the other calls; inactive means mostly above about 0.92. The list shows a part of the results.

Test: chemical genetic growth profiling, strain panel (AID 1159580);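 further: tested at 20 µM; growth read once vehicle control cultures reached saturation at 30 °C; 1 = growth at the plate median or of vehicle wells; lower values mean less growth of the strain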
Conditions: growth OD

Measured: normalized growth

CC(C)Nc1nc(Cl)nc(NC(C)C)n1
inactive: S. cerevisiae deletion strains, locus YJR075W, strain HOC1, hits give low values 1.01 | S. cerevisiae deletion strains, locus YKL009W, strain mrt4, hits give low values 1.01 | S. cerevisiae deletion strains, locus YKL068W, hits give low values 1.01 | S. cerevisiae deletion strains, locus YKL085W, strain MDH1 (second series), hits give low values 1 | S. cerevisiae deletion strains, locus YKL085W, strain MDH1, hits give low values 1 | S. cerevisiae deletion strains, locus YKL160W, strain elf1, hits give low values 1 | S. cerevisiae deletion strains, locus YKL190W, strain CNB1, hits give low values 1.01 | S. cerevisiae deletion strains, locus YKR001C, strain vps1, hits give low values 1.01 | S. cerevisiae deletion strains, locus YKR026C, strain gcn3, hits give low values 0.994 | S. cerevisiae deletion strains, locus YKR091W, strain srl3, hits give low values 0.998 | S. cerevisiae deletion strains, locus YLL001W, strain dnm1, hits give low values 1.01 | S. cerevisiae deletion strains, locus YLL026W, hits give low values 0.991 | S. cerevisiae deletion strains, locus YLL041C, strain sdh2, hits give low values 1 | S. cerevisiae deletion strains, locus YLR027C, strain aat2, hits give low values 0.995 | S. cerevisiae deletion strains, locus YLR039C, strain RIC1, hits give low values 0.995 | S. cerevisiae deletion strains, locus YLR058C, strain SHM2, hits give low values 1.01 | S. cerevisiae deletion strains, locus YLR102C, strain apc9, hits give low values 1.02 | S. cerevisiae deletion strains, locus YLR113W, strain HOG1, hits give low values 1 | S. cerevisiae deletion strains, locus YLR221C, strain rsa3, hits give low values 0.994 | S. cerevisiae deletion strains, locus YLR258W, strain gsy2, hits give low values 1 | S. cerevisiae deletion strains, locus YLR262C, strain YPT6 (second series), hits give low values 0.935 | S. cerevisiae deletion strains, locus YLR262C, strain YPT6, hits give low values 0.984 | S. cerevisiae deletion strains, locus YLR268W, strain sec22, hits give low values 0.992 | S. cerevisiae deletion strains, locus YLR320W, strain mms22, hits give low values 0.995 | S. cerevisiae deletion strains, locus YLR330W, strain CHS5, hits give low values 1.01 | S. cerevisiae deletion strains, locus YLR342W, strain FKS1 (second series), hits give low values 1.01 | S. cerevisiae deletion strains, locus YLR342W, strain FKS1, hits give low values 1.01 | S. cerevisiae deletion strains, locus YLR357W, strain rsc2, hits give low values 0.95 | S. cerevisiae deletion strains, locus YLR370C, strain arc18, hits give low values 1 | S. cerevisiae deletion strains, locus YLR371W, strain rom2, hits give low values 1.01 | S. cerevisiae deletion strains, locus YLR384C, strain iki3, hits give low values 1 | S. cerevisiae deletion strains, locus YLR418C, strain cdc73, hits give low values 0.979 | S. cerevisiae deletion strains, locus YML016C, strain PPZ1, hits give low values 1.01 | S. cerevisiae deletion strains, locus YML032C, strain rad52, hits give low values 1.01 | S. cerevisiae deletion strains, locus YML120C, strain ndi1, hits give low values 0.998 | S. cerevisiae deletion strains, locus YML124C, strain tub3, hits give low values 1.01 | S. cerevisiae deletion strains, locus YMR058W, strain fet3, hits give low values 1.01 | S. cerevisiae deletion strains, locus YMR078C, strain ctf18, hits give low values 1.02 | S. cerevisiae deletion strains, locus YMR125W, strain sto1, hits give low values 0.997 | S. cerevisiae deletion strains, locus YMR129W, hits give low values 0.994 | S. cerevisiae deletion strains, locus YMR205C, strain PFK2, hits give low values 0.985 | S. cerevisiae deletion strains, locus YMR223W, strain ubp8, hits give low values 1.01 | S. cerevisiae deletion strains, locus YMR231W, strain pep5, hits give low values 0.999 | S. cerevisiae deletion strains, locus YMR263W, strain SAP30, hits give low values 1.02 | S. cerevisiae deletion strains, locus YMR307W, strain GAS1, hits give low values 1.02 | S. cerevisiae deletion strains, locus YNL067W, strain RPL9B, hits give low values 0.999 | S. cerevisiae deletion strains, locus YNL071W, strain lat1, hits give low values 1 | S. cerevisiae deletion strains, locus YNL128W, strain TEP1, hits give low values 1 | S. cerevisiae deletion strains, locus YNL153C, strain GIM3, hits give low values 0.989 | S. cerevisiae deletion strains, locus YNL183C, strain NPR1, hits give low values 0.935 | S. cerevisiae deletion strains, locus YNL209W, strain ssb2, hits give low values 0.999 | S. cerevisiae deletion strains, locus YNL233W, strain BNI4, hits give low values 1.02 | S. cerevisiae deletion strains, locus YNL248C, strain rpa49, hits give low values 0.982 | S. cerevisiae deletion strains, locus YNL250W, strain rad50, hits give low values 1.01 | S. cerevisiae deletion strains, locus YNL271C, strain bni1, hits give low values 1.01 | S. cerevisiae deletion strains, locus YNL298W, strain CLA4, hits give low values 1.02 | S. cerevisiae deletion strains, locus YNL307C, strain MCK1, hits give low values 1.02 | S. cerevisiae deletion strains, locus YNL322C, strain KRE1 (second series), hits give low values 0.992 | S. cerevisiae deletion strains, locus YNL322C, strain KRE1, hits give low values 1.01 | S. cerevisiae deletion strains, locus YNR049C, strain mso1, hits give low values 1 | S. cerevisiae deletion strains, locus YNR052C, strain pop2, hits give low values 1.01 | S. cerevisiae deletion strains, locus YOL006C, strain TOP1, hits give low values 1.03 | S. cerevisiae deletion strains, locus YOL012C, strain htz1 0.789 | S. cerevisiae deletion strains, locus YOL147C, strain pex11, hits give low values 1.01 | S. cerevisiae deletion strains, locus YOR001W, strain rrp6, hits give low values 0.999 | S. cerevisiae deletion strains, locus YOR061W, strain CKA2, hits give low values 0.998 | S. cerevisiae deletion strains, locus YOR069W, strain VPS5, hits give low values 1.01 | S. cerevisiae deletion strains, locus YOR070C, strain gyp1, hits give low values 1.01 | S. cerevisiae deletion strains, locus YOR080W, strain dia2, hits give low values 0.994 | S. cerevisiae deletion strains, locus YOR083W, strain WHI5, hits give low values 1 | S. cerevisiae deletion strains, locus YOR106W, strain vam3, hits give low values 1.01 | S. cerevisiae deletion strains, locus YOR136W, strain idh2, hits give low values 1.01 | S. cerevisiae deletion strains, locus YOR144C, strain elg1, hits give low values 1 | S. cerevisiae deletion strains, locus YOR184W, strain ser1, hits give low values 1.02 | S. cerevisiae deletion strains, locus YOR231W, strain MKK1, hits give low values 0.978 | S. cerevisiae deletion strains, locus YOR265W, strain rbl2, hits give low values 1 | S. cerevisiae deletion strains, locus YOR270C, strain vph1, hits give low values 1.01 | S. cerevisiae deletion strains, locus YOR290C, strain snf2, hits give low values 1.02 | S. cerevisiae deletion strains, locus YOR316C, strain cot1, hits give low values 1.01 | S. cerevisiae deletion strains, locus YPL051W, strain arl3, hits give low values 0.997 | S. cerevisiae deletion strains, locus YPL055C, strain LGE1, hits give low values 0.983 | S. cerevisiae deletion strains, locus YPL078C, strain atp4, hits give low values 0.999 | S. cerevisiae deletion strains, locus YPL106C, strain sse1, hits give low values 1 | S. cerevisiae deletion strains, locus YPL240C, strain hsp82, hits give low values 1.01 | S. cerevisiae deletion strains, locus YPL241C, strain CIN2, hits give low values 1 | S. cerevisiae deletion strains, locus YPL256C, strain CLN2, hits give low values 0.966 | S. cerevisiae deletion strains, locus YPR119W, strain clb2, hits give low values 1.01 | S. cerevisiae deletion strains, locus YPR141C, strain kar3, hits give low values 1.02 | S. cerevisiae deletion strains, locus YPR163C, strain tif3, hits give low values 1 | S. cerevisiae deletion strains, locus YPR167C, strain met16, hits give low values 1.01 | S. cerevisiae deletion strains, strain wtn01, hits give low values 1.01 | S. cerevisiae strains, strain wild type, hits give low values 1
